Screening data deposited in PubChem by National Center for Advancing Translational Sciences (NCATS).
PLK1 PBD block = qHTS for Inhibitors of PLK1-PDB (polo-like kinase 1 - polo-box domain): Primary Screen; Serine/threonine-protein kinase PLK1 (Homo sapiens), P53350; Plk1 PBD binding of FITC phosphopeptide, fluorescence polarization; Potency, µM, for the others: max response, negative = inhibition, hits mostly inhibitors; 2.8% of 360,000 active; also: series mostly up to about 57 µM; nearly all actives have a fitted effect of over 65% in size
Sfp inh = qHTS Assay for Inhibitors of Bacillus subtilis Sfp phosphopantetheinyl transferase (PPTase). 4'-phosphopantetheinyl transferase ffp (Bacillus subtilis), Q9F4F7. 3.5% of 310,000 active. AID 1490, 2009. Potency, µM, without a hit: largest response in the series, negative = inhibition, hits mostly inhibitors. Biochemical Sfp PPTase activity, qHTS;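 also: the enzyme is Sfp with the accession as filed and its product quenches rhodamine fluorescence; 0% = enzyme reaction without inhibitor and -100% = no enzyme wells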
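Step 1, compound plus 15 nM Sfp-PPTase, 15 min, room temperature. Step 2, add rhodamine-CoA (5 uM) and BHQ-2-YbbR (12.5 uM). Step 3, read 525/598 nm fluorescence at 0 and 30 min.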
12-LOX inh = Primary qHTS assay for inhibitors of human arachidonate 12S-lipoxygenase (ALOX12): Round 2; Polyunsaturated fatty acid lipoxygenase ALOX12 (Homo sapiens), P18054; purified 12hLO, xylenol orange hydroperoxide absorbance; Potency, µM (doses to about 108 µM), inactives show top-dose activity change, negative = inhibition, hits mostly inhibitors; 1.1% of 580,000 active; AID 1671190, 2021
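Hydroperoxide product was detected by ferrous iron/xylenol orange as the 573 to 405 nm absorbance ratio. Arachidonic acid at 40 uM (final) was turned over for 30 min at room temperature by 150 nM human 12hLO, pH 7.0 Hepes buffer, after 15 min compound preincubation.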
VDR inhibitor = Inhibitors of the vitamin D receptor (VDR): qHTS. Vitamin D3 receptor (Homo sapiens), P11473. AID 504847, 2011. 0.93% of 400,000 active. Potency, µM, without a hit: max response, negative = inhibition, most hits filed as inhibitors. VDR-SRC2-3 peptide fluorescence polarization, 2 h
Target sequence (P11473 whole entry, looked up): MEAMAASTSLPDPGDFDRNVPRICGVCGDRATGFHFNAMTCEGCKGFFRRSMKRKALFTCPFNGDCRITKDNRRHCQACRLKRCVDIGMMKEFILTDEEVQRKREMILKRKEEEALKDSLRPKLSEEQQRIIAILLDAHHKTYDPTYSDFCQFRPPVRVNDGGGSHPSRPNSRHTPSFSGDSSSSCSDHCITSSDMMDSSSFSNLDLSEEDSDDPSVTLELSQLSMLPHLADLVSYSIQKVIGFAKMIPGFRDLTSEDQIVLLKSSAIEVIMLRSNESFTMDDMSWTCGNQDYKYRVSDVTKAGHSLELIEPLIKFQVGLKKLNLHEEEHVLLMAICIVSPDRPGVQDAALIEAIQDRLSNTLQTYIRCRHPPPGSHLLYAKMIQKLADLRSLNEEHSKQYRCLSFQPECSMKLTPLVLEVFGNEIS
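The screen uses fluorescence polarization to detect compounds that interfere with recruitment of the SRC2-3 coactivator peptide to VDR; plates are read after 2 h at room temperature.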
An asterisk follows results filed as active; ? = inconclusive; . = no result given. This is a sample that favours compounds with a hit; in the whole collection about 4.2% have one here. Calls follow the shape of the dose curve; as a rule, active = well fitted curve in the direction sought with a large enough effect; inconclusive = small, poorly fitted or top-dose-only effect, or another doubt; inactive = no such curve, though single readings can be large; an effect the other way counts as inactive or inconclusive. Unless noted, % is scaled to controls: 0 for no effect and ±100 for the full control effect; potency is read from the fitted curve at half-maximal effect.

SMILES	PLK1 PBD block	Sfp inh	12-LOX inh	VDR inhibitor
CC(C)OC(=O)CC(=O)c1sc2nc3c(cc2c1N)CN(C)CC3	-29.7%	44.7µM*	.	-18.4%
O=S(=O)(NC1CCCN(c2nc3ccccc3s2)C1)N1CCCC1 (stereo not given)	.	.	-25.0%	.
COC(=O)C1=C(COc2ccccc2)NC(=O)NC1c1ccc(Cl)cc1 (stereo not given)	2.6%	.	-4.2%	-13.3%
Oc1ccc2ccccc2c1C=Nc1ccc(Cl)cn1	16.8µM*	-11.7%	-14.0%	-5.7%
COCCOC(=O)c1c(C)n(C)c2ccc(OC(=O)c3c(OC)cccc3OC)cc12	9.47µM*	28.2µM*	0.0%	?
Cc1ccc(OCCOCCN2CCN(C)CC2)c([N+](=O)[O-])c1	-7.9%	79.4µM*	?	-15.9%
Cc1c(C(=O)O)cnc2c([N+](=O)[O-])cnn12	3.36µM*	7.3%	-2.0%	35.5µM*
Cc1ccc(/C=C/C(=O)Nc2cc(S(N)(=O)=O)ccc2O)cc1	21.2µM*	28.2µM*	33.6%	?
O=C(C(Br)=Cc1ccccc1)c1ccccc1	?	.	12.1%	22.4µM*
CC(=O)C1=C(C)NC(SCc2cccc3ccccc23)=C(C#N)C1c1ccco1 (stereo not given)	-7.1%	50.1µM*	?	-20.1%
CCN(CC)c1ccc(C(=O)O)cc1	-7.1%	0.4%	-4.8%	-16.5%
Cc1ccc(S(=O)(=O)N2CCC(n3cnnc3C(C)C)CC2)c(C)c1	.	.	24.8%	.
O=C(NC(=S)N1CCCc2ccccc21)c1ccccc1	-17.1%	-1.4%	?	-9.7%
Cc1cccc(-c2ccc3c(c2)C(=O)N2CC[C@H](NC(=O)COCC(=O)O)[C@H]2C(=O)N3)c1C	.	.	-23.2%	.
Cc1c(Br)c([N+](=O)[O-])nn1CC(=O)NCc1ccccc1	11.9µM*	6.5%	67.7%	?
Cc1cccc(-c2cc3nc(C)cc(NCCCn4ccnc4)n3n2)c1	23.8µM*	-5.0%	-13.0%	3.2%
CC(Sc1nnc(C2CC2)n1C1CC1)C(=O)Nc1cccc(S(=O)(=O)N2CCOCC2)c1 (stereo not given)	3.7%	.	0.0%	0.8%
CCN(CC)C(=O)c1sc(NC(=O)c2ccncc2)c(C(=O)OC)c1C	-19.7%	28.2µM*	-13.1%	?
Clc1ccc(Nc2ncnc3c2cnn3-c2ccccc2)cc1	-3.8%	?	25.1µM*	-12.0%
CCOC(=O)CSc1nc2c(c(=O)[nH]c(=O)n2C)n1C/C=C(/C)Cl	?	50.1µM*	-8.2%	?
Cc1cc(-c2ccc(Cl)cc2Cl)c(C#N)c(=O)[nH]1	16.8µM*	2.3%	6.0%	?
CC(C)C(C)(C#N)NC(=O)CSc1nnc(-c2ccncc2)n1Cc1ccccc1 (stereo not given)	21.2µM*	10.8%	14.4%	?
CC(=O)c1ccc(OCc2c(-c3ccccc3)nnn2CC(=O)NS(=O)(=O)c2ccccc2C)cc1	-8.3%	.	-2.9%	.
COc1cc(OC)cc(-c2nnc3n2N=C(c2c(OC)cccc2OC)CS3)c1	.	-19.6%	.	.
O=[N+]([O-])c1ccc(-c2c[nH]c(=S)[nH]2)cc1	7.52µM*	3.55µM*	?	?
SMILES	PLK1 PBD block	Sfp inh	12-LOX inh	VDR inhibitor
COc1ccc(C2CC(=O)N3CN(c4ccc(C)c(Cl)c4)CSC3=C2C#N)cc1 (stereo not given)	23.8µM*	2.82µM*	3.98µM*	31.6µM*
COc1cccc(CC(=O)NC2CCN(c3cc(-c4cccs4)[nH]n3)C2)c1 (stereo not given)	.	.	43.8%	.
COc1ccc(OC)c(C(=O)CSc2nc3cccnc3n2C)c1	-25.7%	79.4µM*	-1.8%	-0.7%
Cc1ccc(C)n1-c1ccc(N(C)C)cc1	-22.4%	39.8µM*	?	?
COc1ccc(CCNC(=O)CC2CCOCC2)cc1OC	.	.	44.0%	.
Cc1cc(Cl)c(OCCOCCN2CCCCC2)c(Br)c1	-10.9%	63.1µM*	?	-10.9%
CCc1ccc2oc(C(=O)Nc3ccc(S(=O)(=O)Nc4cc(C)nc(C)n4)cc3)cc(=O)c2c1	.	.	17.8µM*	.
CC(C)OCc1ccccc1CNS(=O)(=O)c1ccc(F)cc1	.	.	19.8%	.
Cc1sc(NC(=O)C2CCCO2)c(C(N)=O)c1C (stereo not given)	16.8µM*	-12.9%	?	?
CC(C)Oc1ccc(CNC(=S)Nc2ccccc2)cc1Cl	-1.7%	0.2%	?	6.1%
CCN1CCc2nc3sc(C(=O)N4CCc5ccccc5C4)c(N)c3cc2C1	-16.9%	44.7µM*	?	-14.0%
COc1ccc(CC(=O)N2CCC(c3n[nH]c(=O)n3Cc3ccc(OC)cc3)CC2)cc1	.	.	-20.5%	.
COCCNc1nc(N)c([N+](=O)[O-])c(Nc2ccc(F)cc2)n1	0.9%	14.5%	-10.0%	-13.5%
N#CC1c2ccccc2C=CN1C(=O)N(c1ccccc1)c1ccccc1 (stereo not given)	3.8%	.	-19.4%	70.8µM*
O=C(Nc1ccc(N2CCCC2)cc1)C(Cl)c1ccccc1 (stereo not given)	-29.0%	44.7µM*	.	44.7µM*
C/C=C\C=C/C(=O)Nc1cccc(C2=NOC3(C2)C[C@@H](C(N)=O)N(C(=O)C2(C)CC2)C3)c1 (stereo not given in full)	-26.9%	20µM*	0.9%	?
Cc1cccc(CN2CCN(C3CN(Cc4cn(Cc5cccc(C(F)(F)F)c5)nn4)S(=O)(=O)C3)CC2)c1 (stereo not given)	-12.3%	.	12.6µM*	.
C=C(C)C(=O)N1CC2(CC(c3cccc(NC(=O)/C=C\C=C/C)c3)=NO2)C[C@H]1C(N)=O (stereo not given in full)	23.8µM*	20µM*	-8.0%	89.1µM*
CCN(CC)C(=O)C1=C(C)NC(=S)NC1c1cn(-c2ccccc2)nc1-c1ccc(Cl)cc1 (stereo not given)	-6.2%	7.9%	?	-8.1%
COc1ccc2c(=O)c3c(=O)n(Cc4ccco4)c(-c4ccco4)nc3oc2c1	?	?	?	-15.0%
COc1ccccc1/C=C/c1nc(S(=O)(=O)c2ccccc2)c(N(C)C)o1	-9.6%	-22.3%	?	?
CN(CC1CCOC1)C(=O)NC1CCCC1 (stereo not given)	.	.	40.9%	.
